Laboratory results: ChEMBL document CHEMBL3433997, “St. Jude Leishmania screening dataset” (2016)

Assays:
Type in all cases: functional
[1] = target: Solute carrier family 2, facilitated glucose transporter member 1 (Homo sapiens) (UniProt P11166); test: ST_JUDE_LEISH: Cytotoxicity at 2uM final concentration against transgenic Leishmania Mexicana promastigotes LmGLUT1 that are glucose transport deficient and complemented with the human glucose transporter GLUT1. Activity is measured by DNA content using SYBR green in vitro
Chain of Solute carrier family 2, facilitated glucose transporter member 1 (Homo sapiens) (P11166 whole entry): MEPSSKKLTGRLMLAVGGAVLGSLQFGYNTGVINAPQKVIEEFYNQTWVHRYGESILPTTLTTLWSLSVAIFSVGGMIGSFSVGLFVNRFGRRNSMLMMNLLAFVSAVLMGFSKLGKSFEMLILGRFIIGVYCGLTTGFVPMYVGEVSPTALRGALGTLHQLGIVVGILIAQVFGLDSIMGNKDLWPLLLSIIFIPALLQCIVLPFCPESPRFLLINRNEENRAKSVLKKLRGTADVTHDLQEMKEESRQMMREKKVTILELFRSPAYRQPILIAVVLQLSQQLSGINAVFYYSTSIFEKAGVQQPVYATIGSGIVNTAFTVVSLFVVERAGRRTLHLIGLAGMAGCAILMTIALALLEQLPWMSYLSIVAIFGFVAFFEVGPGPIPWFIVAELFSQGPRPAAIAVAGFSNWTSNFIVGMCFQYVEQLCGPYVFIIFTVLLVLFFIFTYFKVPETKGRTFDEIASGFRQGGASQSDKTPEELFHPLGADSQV

[2] = target: Hexose transporter 1 (Plasmodium falciparum) (UniProt O97467); test: ST_JUDE_LEISH: Cytotoxicity at 2uM final concentration against transgenic Leishmania Mexicana promastigotes LmPfHT that are glucose transport deficient and complemented with the Plasmodium falciparum hexose transporter. Activity is measured by DNA content using SYBR green in vitro
[3] = target: Glucose transporter (Leishmania mexicana) (UniProt O61059); test: ST_JUDE_LEISH: Cytotoxicity at 2uM final concentration against transgenic Leishmania Mexicana promastigotes LmGT2 that are glucose transport deficient and complemented with the L. Mexicana glucose transporter 2. Activity is measured by DNA content using SYBR green in vitro

CCCCN1CC[C@@H](CCC(O)c2ccnc3ccc(OCCC(C)C)cc23)[C@@H](CC)C1 (stereo partly specified)
inhibition [1]: 1.18% | inhibition [2]: 4.04% | inhibition [3]: 3.24%

CN(C)CCN1CCN(CCCN2c3ccccc3Sc3ccc(C(F)(F)F)cc32)CC1
inhibition [1]: 3.37% | inhibition [2]: 3.77% | inhibition [3]: 3.66%

O=C(/C=C/c1ccc(Cl)c(Cl)c1)NCCCCN1CCCN(C(=O)Nc2ccc(F)c(Cl)c2)CC1
inhibition [1]: 3% | inhibition [2]: 1.91% | inhibition [3]: -0.33%

CCOc1c(Br)cc(Br)cc1CNCCCCNc1nc2ccccc2[nH]1
inhibition [1]: 3.08% | inhibition [2]: 2.4% | inhibition [3]: 3.2%

Cc1ccc(O)cc1Nc1ccnc2cc(-c3ccccc3)ccc12
inhibition [1]: 7.87% | inhibition [2]: 8.41% | inhibition [3]: 7.72%

CCc1ccc(CN2CCC(NC(=O)c3ccc(-c4ccccc4F)s3)CC2)cc1
inhibition [1]: 0.37% | inhibition [2]: 0.03% | inhibition [3]: -5.91%

CCN1CCN(c2cc(C)c3cc(NC(=O)c4cccc(C(F)(F)F)c4)ccc3n2)CC1
inhibition [1]: 3.14% | inhibition [2]: 3.29% | inhibition [3]: 1.11%

O=C(Nc1ccc(N2CCNCC2)nc1)c1oc(-c2ccccc2)nc1C(F)(F)F
inhibition [1]: 2.9% | inhibition [2]: 3.6% | inhibition [3]: 0.32%

Cc1cccc(NC(=O)c2ccc(C(=O)NC3CCN(CC4CCCCC4)CC3)cc2)c1
inhibition [1]: 4.08% | inhibition [2]: 7.67% | inhibition [3]: 4.8%

Cc1cccc2[nH]c(-c3cc(-c4cn[nH]c4)cnc3N)nc12
inhibition [1]: 2.56% | inhibition [2]: 2.36% | inhibition [3]: 2.33%

NCC1CCCN1Cc1ccc(-c2cccc(-c3nc4cc(F)ccc4[nH]3)c2)cc1 (stereo unspecified)
inhibition [1]: 3.25% | inhibition [2]: 1.31% | inhibition [3]: 1.35%

Cc1ccc(CN2CCC(Oc3cccc(NC(=O)c4ccc(C(F)(F)F)cc4)c3)CC2)cc1
inhibition [1]: 5.11% | inhibition [2]: 0.79% | inhibition [3]: 3.6%

N=C(N)NCCCCN(Cc1ccccc1)c1ccccc1
inhibition [1]: 3.52% | inhibition [2]: 3.53% | inhibition [3]: 3.86%

Cc1c(F)cc(C(=O)NC2CC2)cc1-c1ccc2c(cnn2S(=O)(=O)c2ccc(C#N)cc2)c1
inhibition [1]: -0.7% | inhibition [2]: 1.11% | inhibition [3]: 0.73%

Cc1ccc(-c2nnc(-c3ccc(C(=O)NC4CCN(Cc5ccc(C#N)cc5)CC4)cc3)o2)cc1Br
inhibition [1]: 8.8% | inhibition [2]: 5.73% | inhibition [3]: 4.37%

O=S(=O)(Nc1cccc(CCN2CCC(N3CCCCC3)CC2)c1)c1ccc(Cl)cc1
inhibition [1]: 1.09% | inhibition [2]: 1.72% | inhibition [3]: 0.8%

COc1cc(Br)c(S(=O)(=O)n2cc(CN3CCC(N)CC3)c3cc(Cl)ccc32)cc1OC
inhibition [1]: 1.4% | inhibition [2]: 2.11% | inhibition [3]: 0.57%

O=C(/C=C/c1ccc(Cl)c(Cl)c1)N1CCC(CN2CCC(c3c[nH]c4cnccc34)CC2)CC1
inhibition [1]: 4.52% | inhibition [2]: 3.14% | inhibition [3]: 4.67%

OCC1CCN(Cc2cccc(C#Cc3cc4ncnc(Nc5ccc(OCc6cccc(F)c6)c(Cl)c5)c4s3)n2)CC1
inhibition [1]: 14.1% | inhibition [2]: 8.82% | inhibition [3]: 9.61%

Fc1ccc(NC(=S)NCCc2ccccc2)cc1
inhibition [1]: 0.73% | inhibition [2]: -2.25% | inhibition [3]: 0.04%

Cc1nc(N)nc(N)c1OCc1cccc2c1ccc1ccccc12
inhibition [1]: 3.53% | inhibition [2]: 6.28% | inhibition [3]: 2.84%

CC(C)c1ccc2c(c1)c(SC(C)(C)C)c(CC(C)(C)C#N)n2Cc1ccc(Cl)cc1
inhibition [1]: 3.18% | inhibition [2]: 0.69% | inhibition [3]: -0.23%

O=C(Nc1ccccc1)Nc1cccc(-c2cccc(-c3nc4cc(F)ccc4[nH]3)c2)c1
inhibition [1]: 2.45% | inhibition [2]: 2.61% | inhibition [3]: 1.59%

Cc1cc(N[C@@H](CC(C)C)C(=O)NCc2cccs2)nc(NCCc2ccc(F)cc2)n1
inhibition [1]: 0.98% | inhibition [2]: -0.43% | inhibition [3]: 0.13%

O=C(/C=C/c1ccc(Cl)c(Cl)c1)NCCC(CN1CCC(c2c[nH]c3ccccc23)CC1)c1ccccc1 (stereo unspecified)
inhibition [1]: 2.74% | inhibition [2]: 2.22% | inhibition [3]: 0.88%

O=C(/C=C/c1ccc(Cl)c(Cl)c1)NCCCCCN1CCCN(C(=O)Nc2cccc(C(F)(F)F)c2)CC1
inhibition [1]: 3.99% | inhibition [2]: 2.84% | inhibition [3]: 3.62%

CC(C)c1ccc(NC(=O)c2ccc(C(=O)NCC3CCN(CC4CCCCC4)CC3)cc2)cc1
inhibition [1]: 3.12% | inhibition [2]: 1.53% | inhibition [3]: 1.95%

Cc1c(Cc2ccc(F)cc2)c(Cl)nc2nc(N)nc(N)c12
inhibition [1]: 0.75% | inhibition [2]: 0.4% | inhibition [3]: -0.27%

CC(C)(C)C1=CC(=NNC(=O)c2ccncc2)C=C(C(C)(C)C)C1=O
inhibition [1]: 11.8% | inhibition [2]: 14% | inhibition [3]: -0.13%

COc1ccc2nc(C)cc(Nc3ccc(Oc4ccc5ccccc5c4Cl)c(Cl)c3)c2c1
inhibition [1]: 13.7% | inhibition [2]: 12.6% | inhibition [3]: 8.39%

COc1ccc2[nH]c(-c3ccccc3)cc(=NN=Cc3ccncc3)c2c1
inhibition [1]: 3.48% | inhibition [2]: 3.17% | inhibition [3]: 5.54%

Oc1ccc(Cl)cc1-c1cc(C(F)(F)F)nc(-c2ccccc2)n1
inhibition [1]: 7.04% | inhibition [2]: 5.96% | inhibition [3]: 8.28%

Cn1cncc1C(=O)Nc1ccc(-c2cccc(-c3nc4cc(F)ccc4[nH]3)c2)cc1
inhibition [1]: 3.54% | inhibition [2]: 3.21% | inhibition [3]: 4.7%

CCc1c(CCNCCCCCCNCCc2ccc([N+](=O)[O-])cc2)ccc(OC)c1OC
inhibition [1]: 12.1% | inhibition [2]: 10.1% | inhibition [3]: 12.9%

Clc1ccc2c(N3CCCNCC3)ccnc2c1
inhibition [1]: 1.53% | inhibition [2]: 1.07% | inhibition [3]: 4.48%

NC1CCN(Cc2ccc(-c3ccc(-c4nc5ccccc5[nH]4)s3)cc2)C1 (stereo unspecified)
inhibition [1]: 3.97% | inhibition [2]: 1.77% | inhibition [3]: 3.21%

Cc1nc2nc(N)nc(N)c2c(C)c1Cc1ccccc1Cl
inhibition [1]: 9.22% | inhibition [2]: 12.6% | inhibition [3]: 7.89%
